G9a inh: inhibitors of human histone lysine methyltransferase G9a; Q96KQ7; G9a H3K9 monomethylation, AlphaScreen, 2 h; Potency, µM (highest dose often 102 µM), inactives show at the top dose activity, negative = inhibition, usual class: inhibitors; hit rate 8.8% among 350,000; AID 504332; also: % is scaled to controls: 0 for no effect and ±100 for the full control effect; nearly all actives have a fitted effect of over 75% in size
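Methyltransferase reactions run at room temperature for 2 h (20 nM enzyme, 500 nM biotin-H3K9 peptide, 20 uM SAM) after a 15 min compound preincubation; product detected by AlphaScreen beads and anti-H3K9me1 antibody.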
JMJD2A Tudor: blocks the human JMJD2A Tudor domain; O75164; AlphaScreen JMJD2A-Tudor / H3K4me3 peptide binding; Potency, µM (top dose mostly 114 µM), inactives show top-dose activity change, negative = inhibition, most hits filed as inhibitors; hit rate 4.4% among 390,000; AID 504339; also: % is scaled to controls: 0 for no effect and ±100 for the full control effect; nearly all actives have a fitted effect of over 50% in size
HP1b chromo inh: HP1-beta chromodomain-methylated histone interaction inhibition; P83916; AlphaScreen HP1-beta / biotin-H3K9me3 peptide binding; Potency, µM (doses to about 114 µM), for the others: at the highest dose activity change, negative = inhibition, actives largely listed as inhibitors; hit rate 0.56% among 390,000; also: nearly all actives have a fitted effect of over 70% in size
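Compound inhibition of the preformed complex between 50 nM HP1-beta and 50 nM biotinylated H3K9me3 peptide was read by AlphaScreen. Buffer was PBS pH 7.4 with 0.01% Tween-20. Incubations ran 30 min at room temperature, with 10 ug/mL donor/acceptor beads.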
L3MBTL1 inh: inhibitors of human L3MBTL1; Q9Y468; AlphaScreen L3MBTL1–H3K9me1 peptide binding; Potency, µM (top dose mostly 57.1 µM), inactives show at the highest dose activity, negative = inhibition, usual class: inhibitors; hit rate 0.66% among 230,000; AID 485360; also: % is scaled to controls: 0 for no effect and ±100 for the full control effect; nearly all actives have a fitted effect of over 60% in size
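First, the protein-peptide complex forms for 30 min at room temperature (L3MBTL1 50 nM, biotinylated H3K9me1 peptide 75 nM). Next, compounds are pin-transferred and incubated 30 min. Finally, AlphaScreen beads are added and read after 30 min.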
BAZ2B block: blocks human BAZ2B | AlphaScreen BAZ2B-H3K14Ac peptide displacement | Potency, µM (series often up to 114 µM), without a hit: top-dose activity change, negative = inhibition, most hits filed as inhibitors | hit rate 4.4% among 360,000 | AID 504333; also: % is scaled to controls: 0 for no effect and ±100 for the full control effect; nearly all actives have a fitted effect of over 60% in size
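Complex of BAZ2B and biotin-H3K14Ac (50 nM apiece) forms over 30 min at RT, then faces library compounds up to 110 uM for another 30 min; AlphaScreen beads added, 20 min dark incubation, luminescence read.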
Sfp inh: blocks B. subtilis Sfp PPTase activity; Q9F4F7; Biochemical Sfp PPTase activity, qHTS; Potency, µM, without a hit: largest response in the series, negative = inhibition, most hits filed as inhibitors; hit rate 3.5% among 310,000;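 also: the enzyme is Sfp with the accession as filed and its product quenches rhodamine fluorescence; 0% = enzyme reaction without inhibitor and -100% = no enzyme wells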
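Sfp 15 nM + cpd, 15 min RT; start w/ rhodamine-CoA 5 uM, BHQ-2-YbbR 12.5 uM (final); 50 mM Hepes pH 7.6, 10 mM MgCl2, 0.01% NP-40, 0.01% BSA; read 525/598 nm at 0 and 30 min.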
The depositor's hits bear a star; ? = inconclusive; / = not tested or not shown; ! = not confirmed by another sample; [ ] = dose if it differs, or a comment. Hits are enriched below; roughly 12% of the tested compounds scored in any of these assays. Calls follow the shape of the dose curve; as a rule, active = well fitted curve in the direction sought with a large enough effect; inconclusive = small, poorly fitted or top-dose-only effect, or another doubt; inactive = no such curve, though single readings can be large; an effect the other way counts as inactive or inconclusive. Potency is read from the fitted curve at half-maximal effect.

SMILES	G9a inh	JMJD2A Tudor	HP1b chromo inh	L3MBTL1 inh	BAZ2B block	Sfp inh
CC(=O)Nc1sc(-c2ccc(Cl)cc2)nc1-c1ccccc1	-1%	2%	33%	/	2%	20%
c1ncc(-c2ccoc2)c(NC2CC2)n1	0%[0.501 µM]	/	/	/	/	79µM*
S=c1nc(-c2ccccc2)[nH]n1-c1ccccc1	?	22µM*	?	-1%	-37%	40µM*
CCN1C(=O)C(CC(=O)Nc2ccc(OC)cc2)N(CCCN2CCN(c3ccc(OC)cc3)CC2)C1=S (configuration not stated)	?	50µM*	-10%	/	32µM*	13%
Nc1ccccc1N=c1ssnc1Cl	1.3µM*	?	-13%	/	50µM*	1.6µM*
COc1ccc(CCCc2nnc(SCC(=O)Nc3ccc(OC)cc3)o2)cc1	?	28µM*!	-5%	/	3%	3%
CC(C)NC(=O)c1sc2ncccc2c1-n1cccc1	6%[59 µM]	-5%	42%[57 µM]	/	7%	/
Cc1ccc(S(=O)(=O)/N=C2\C=C(NS(=O)(=O)c3ccccc3)C(=O)c3ccccc32)cc1	/	32µM*	?	/	/	/
Cc1nn(C)c(C)c1S(=O)(=O)N(CC(=O)NCCc1ccccc1)c1ccc(C(C)C)cc1	-28%[59 µM]	-13%	36%	/	-7%	/
COc1ccccc1CNC(=O)Cn1c(=O)oc2ccccc21	5%[59 µM]	-15%	14%	/	0%	/
O=S1(=O)CCC(NC(=S)NCCNC(=S)NC2CCS(=O)(=O)C2)C1 (configuration not stated)	50µM*	-10%	39%	10%	9%	?
Cc1cc(C)c2c(=O)n(CC(=O)N3CCC(N4CCCCC4)CC3)sc2n1	1µM*	3.2µM*	3.5µM*	/	3%	8.9µM*
CC(=O)N1CCN(C(=S)c2cccc([N+](=O)[O-])c2)CC1	?	-4%	-3%	0%	1%	-15%
CSCCC(NC=C1C(=O)OC(C)(C)OC1=O)C(=O)O (configuration not stated)	-11%	79µM*	15%	?	-30%	-16%
N#CC1=C(N)OC2=C(C(=O)CCC2)C12CCN(C(=O)OCc1ccccc1)CC2	50µM*	-11%[57.1 µM]	28%	7%	-34%	-6%
Nc1ccccc1C(=O)/C=C\c1ccc2c(c1)OCO2	/	/	/	/	/	7%
COc1cccc(/C=C/C(=O)OCC(=O)NCCNC(=O)COC(=O)/C=C/c2cccc(OC)c2)c1	-29%[12.7 µM]	-18%	12%	2%	-12%	/
NNC(=O)C1CCCN1S(=O)(=O)c1ccc(Cl)cc1 (configuration not stated)	19%	-11%[57.1 µM]	18%	6%	-23%	8%
C=C(C)C(=O)Nc1ccc2c(c1)OCCOCCOCCO2	10µM*	18µM*	13µM*	3.5µM*	11µM*	5%
CCCc1nn(-c2ccccc2)c2c1C(c1cccs1)C(C#N)=C(N)O2 (configuration not stated)	?	?	-27%	-29%	40µM*	3%
COc1ccccc1CCNC(=O)Cc1c(C)c2c(cc(C)c3c(C)coc32)oc1=O	-28%[59 µM]	-26%	15%	/	0%	/
COc1ccc(-n2c(CCc3ccccc3)nnc2SCC(=O)c2ccccc2)cc1	8.9µM*	-35%	0%	-4%	-37%	?
CCc1ccc(Oc2c(C(F)(F)F)oc3c(CN4CCC(C)CC4)c(O)ccc3c2=O)cc1	4%[59 µM]	7%	38%	/	-1%	/
CC(/C=C/c1ccc(C)o1)=C\C(=O)O	8.9µM*	-31%	-16%	4%	-3%	10µM*
O=C(CS(=O)(=O)c1ccccc1)Nc1nnc(Cc2ccccc2)s1	32µM*	-7%	-13%	/	-26%	45µM*
CN(C)Cc1cc(C(C)(C)C)cc(C(C)(C)C)c1O	7%[12.7 µM]	-11%[11.4 µM]	55%	2%	-1%	10%
N#C/C(=C\c1ccc([N+](=O)[O-])cc1)C(=O)NCCCn1ccnc1	-43%[59 µM]	-16%	-9%	/	?	-9%
COc1ccc(-c2nnc(SCCC(=O)O)n2-c2ccccc2)cc1	?	40µM*	41%	/	-14%	23%

Assay outcomes deposited in PubChem by National Center for Advancing Translational Sciences (NCATS).
